Data on nine molecules can be found in PubChem BioAssay (Tox21).

Values without a mark were called inactive. Results filed as inconclusive are left out. Calls of active or inactive are those of the source. Unless noted, calls come from the whole dose curve; as a rule, active = well fitted curve in the direction sought with a large enough effect in the repeat runs; inconclusive = weak or mixed curves; inactive = no such curve, though single readings can be large; an effect the other way counts as inactive or inconclusive.

The nature of test [1]: qHTS assay to identify small molecule agonists of the TGF-beta/Smad signaling pathway - cell viability counter screen (AID 1346829). Note: top concentration of the series differs between compounds; nearly all actives have a fitted effect of over 45% in size. Summed up: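 Tox21 qHTS format: SBE-bla HEK 293T cells treated with DMSO-dissolved compounds for 5 hr; CellTiter-Glo luminescence after 30 min at room temperature.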
Test [2] in a line: qHTS assay to identify small molecule agonists of the TGF-beta/Smad signaling pathway (AID 1346859; active = well fitted activation curve with a large enough effect in the signal ratio in the repeat runs, not every such curve was filed as active; the % refers to the signal ratio; note: series mostly up to about 77 µM). The procedure, abridged: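 Dual-wavelength fluorescence (460/530 nm emission) quantified beta-lactamase expression under the Smad binding element in HEK 293T cells following 5 hr compound treatment at 37 C.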
Background: Quantitative high-throughput screening tests each substance at several concentrations.

Test [3] has as its target Thyrotropin-releasing hormone receptor (Homo sapiens) (UniProt P34981). Briefly: qHTS assay to identify small molecule antagonists of the thyrotropin-releasing hormone receptor (TRHR) signaling pathway (AID 1346877; active = well fitted inhibition curve with a large enough effect in the repeat runs, not every such curve was filed as active; note: series mostly up to about 51 µM). Summed up: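 Cells (TRHR-HEK293) are plated and kept 18 h at 37 °C/5% CO2. A calcium-sensitive dye is added for 2 h, compound follows for 5 min at room temperature, and TRH is then given at 1 nM final.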

For test [4] the target is unchanged. Briefly: qHTS assay to identify small molecule agonists of the thyrotropin-releasing hormone receptor (TRHR) signaling pathway (AID 1346891; calls by dose curve;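 note: HEK293 cells expressing TRHR with calcium dye readout; series mostly up to about 58 µM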). Summed up: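 Kinetic fluorescence (3 min, 1 s intervals) reported intracellular calcium after compound transfer onto TRHR-Hek293 cells pre-loaded with dye for 2 h at 37 °C.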
Test [5] is described as follows: Human pregnane X receptor (PXR) small molecule agonists, qHTS cell viability counter screen (AID 1346977). Note: nearly all actives have a fitted effect of over 50% in size. Summed up:
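HepG2 cells stably carrying the PXR-Luc reporter are cultured with 5% charcoal-stripped FBS and treated with compounds for 24hr. CellTiter-Fluor is added at 23hr and fluorescence is read after 1hr.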

Test [6] in a line: Caspase-3/7 induction in HepG2 cells by small molecules, qHTS assay (AID 1346978). Note: nearly all actives have a fitted effect of over 15% in size. The procedure, abridged: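 Wild-type HepG2 cells, 2,000/well, settled 5 hr at 37 C and 5% CO2, then compound-treated for 17 hr; caspase-3/7 activity read by luminescent Caspase-Glo 3/7 after 30 min at room temperature.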
Test [7] can be described thus: Caspase-3/7 induction in CHO-K1 cells by small molecules, qHTS cell viability counter screen (AID 1346979). Note: nearly all actives have a fitted effect of over 35% in size. Summed up:
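Seeding: 1,500 CHO-K1 cells/well. Rest: 5hr, 37C. Treatment: compounds in DMSO, 16hr. Read: CellTiter-Fluor, 1hr, fluorescence.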

Test [8] in a line: Caspase-3/7 induction in CHO-K1 cells by small molecules, qHTS assay (AID 1346980). Note: nearly all actives have a fitted effect of over 15% in size. The procedure, abridged: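 Wild-type CHO-K1 cells exposed to compounds for 17hr at 37 C, 5% CO2. Caspase-3/7 activity then measured by Caspase-Glo 3/7 luminescence after 30min at room temperature.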
Test [9] is described as follows: Caspase-3/7 induction in HepG2 cells by small molecules, qHTS cell viability counter screen (AID 1346981). Note: series mostly up to about 92 µM; nearly all actives have a fitted effect of over 30% in size. The procedure, abridged: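 Steps: seed 2,000 HepG2 cells per well; incubate 5 hr at 37 C; pin-add compounds in DMSO; incubate 16 hr; add CellTiter-Fluor; after 1 hr at 37 C and 5% CO2, read fluorescence.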
The target in test [10] is Nuclear receptor subfamily 1 group I member 2 (Homo sapiens) (UniProt O75469). Nature of the test: Human pregnane X receptor (PXR) small molecule agonists, qHTS assay (AID 1346982). Note: nearly all actives have a fitted effect of over 35% in size. Note: potency is the fitted concentration of half-maximal effect. The procedure, abridged:
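Agonist mode qHTS: PXR-Luc HepG2 cells plated 5 hr before DMSO-dissolved compounds were pinned in, cultured 24 hr at 37 C, 5% CO2; ONE-Glo luminescence readout.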

The target of test [11] is Cytochrome P450 1A2 (Homo sapiens) (UniProt P05177). Briefly: Cytochrome P450 Family 1 Subfamily A Member 2 (CYP1A2) small molecule antagonists: luciferase reporter qHTS assay (AID 1671199). Note: nearly all actives have a fitted effect of over 50% in size. Note: potency is the fitted concentration of half-maximal effect. Summed up:
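Inhibition of CYP1A2 conversion of proluciferin to luciferin, detected by luminescence. Reaction run 1 h at room temperature with NADPH regeneration after brief compound preincubation.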
In general terms: Reporter assays use an easily measured gene product as a stand-in for the process of interest.

The target of test [12] is Cytochrome P450 3A4 (Homo sapiens) (UniProt P08684). Briefly: Cytochrome P450 Family 3 Subfamily A Member 4 (CYP3A4) small molecule antagonists: luciferase reporter qHTS assay (AID 1671201). Note: nearly all actives have a fitted effect of over 50% in size. Note: potency is the fitted concentration of half-maximal effect. The procedure, abridged: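 Enzyme and proluciferin substrate are mixed with test chemicals for 10 min, then NADPH regeneration system drives turnover for 1 h at room temperature. A detection reagent halts the reaction; luminescence after 20 min gives relative activity.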

In test [13] the target is Cytochrome P450 2C19 (Homo sapiens) (UniProt P33261). Nature of the test: Cytochrome P450 Family 2 Subfamily C Member 19 (CYP2C19) small molecule antagonists: luciferase reporter qHTS assay (AID 1671197). Note: series mostly up to about 120 µM; nearly all actives have a fitted effect of over 65% in size. Summed up: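 Relative luminescence units recorded 20 min after the detection reagent stopped a 1 h, 37C CYP2C19 reaction on proluciferin substrate, which was started by NADPH regeneration following 10 min room-temperature compound preincubation; ketoconazole positive control.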

The target of test [14] is Cytochrome P450 2C9 (Homo sapiens) (UniProt P11712). Briefly: Cytochrome P450 Family 2 Subfamily C Member 9 (CYP2C9) small molecule antagonists: luciferase reporter qHTS assay (AID 1671198). Note: nearly all actives have a fitted effect of over 50% in size. Note: potency is the fitted concentration of half-maximal effect. The procedure, abridged:
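P450-Glo proluciferin substrate with CYP2C9 enzyme; 10 min RT preincubation, then NADPH regeneration 1 h at 37C; luciferin detection reagent 20 min RT, luminescence in relative luminescence units.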

Test [15] has as its target Voltage-gated inwardly rectifying potassium channel KCNH2 (Homo sapiens) (UniProt Q12809). Nature of the test: Human Ether-a-go-go-Related Gene (hERG) channel small molecule antagonists: fluorescence cell-based qHTS assay (AID 1671200). The procedure, abridged:
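First, 1000 cells per well are seeded and cultured overnight at 37 C. Next, FluxOR II dye is loaded for 1 h at room temperature, protected from light. After 10 more minutes, stimulus is added and fluorescence is read.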
In general terms: Block of hERG is tested as a sign of cardiac risk.

For test [16], the target named is Cytochrome P450 2D6 (Homo sapiens) (UniProt P10635). Nature of the test: Cytochrome P450 Family 2 Subfamily D Member 6 (CYP2D6) small molecule antagonists: luciferase reporter qHTS assay (AID 1671196). Note: nearly all actives have a fitted effect of over 50% in size. Note: potency is the fitted concentration of half-maximal effect. The procedure, abridged: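 P450-Glo format: CYP2D6 converts a proluciferin substrate to luciferin in an NADPH-driven reaction lasting 1 h at room temperature. Light output, proportional to CYP2D6 activity, reflects interference by test chemicals.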

The target in test [17] is Nuclear receptor subfamily 1 group I member 2 (Rattus norvegicus) (UniProt Q9R1A7). Briefly: Rat pregnane X receptor (rPXR) activation by small molecules, qHTS assay (AID 1346983). Note: nearly all actives have a fitted effect of over 20% in size. The note with it: rPXR luciferase reporter cells, One-Glo luminescence, 24 h; active compounds read high. The procedure, abridged:
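Cell-based rPXR activation assay: rPXR cells, 2,000 per well, rested 5hr at 37 C, then exposed to compounds in DMSO for 24 hr at 37 C. Luciferase activity read by One-Glo luminescence after 30 min at room temperature.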

Test [18] deals with Nuclear receptor subfamily 1 group I member 2 (Homo sapiens) (UniProt O75469). Nature of the test: CYP3A4 induction through human pregnane X receptor (PXR) by small molecules, qHTS assay (AID 1346984). Note: nearly all actives have a fitted effect of over 40% in size. The procedure, abridged:
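Steps: seed DPX-2 cells, 5 hr at 37C; pin-transfer compounds; 24 hr at 37C; add Luciferin-IPA (3uM final), 3 hr at 37C; add One-Glo, 30 min RT; read luminescence.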

The target is the same in test [19]. Briefly: Human pregnane X receptor (PXR) activation by small molecules, qHTS assay (AID 1346985). Note: nearly all actives have a fitted effect of over 40% in size. The procedure, abridged:
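DPX-2 cells (HepG2 co-transfected with a PXR response element and a CYP3A4-promoter luciferase construct) were seeded at 2,000 per well, rested 5 hr at 37C, then exposed to DMSO-dissolved compounds for 24 hr. Activation was read as luciferase luminescence.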
% is set by controls: 0 for no effect and ±100 for the full control effect.

Sequence of Cytochrome P450 1A2 (Homo sapiens) (P05177 whole entry, looked up): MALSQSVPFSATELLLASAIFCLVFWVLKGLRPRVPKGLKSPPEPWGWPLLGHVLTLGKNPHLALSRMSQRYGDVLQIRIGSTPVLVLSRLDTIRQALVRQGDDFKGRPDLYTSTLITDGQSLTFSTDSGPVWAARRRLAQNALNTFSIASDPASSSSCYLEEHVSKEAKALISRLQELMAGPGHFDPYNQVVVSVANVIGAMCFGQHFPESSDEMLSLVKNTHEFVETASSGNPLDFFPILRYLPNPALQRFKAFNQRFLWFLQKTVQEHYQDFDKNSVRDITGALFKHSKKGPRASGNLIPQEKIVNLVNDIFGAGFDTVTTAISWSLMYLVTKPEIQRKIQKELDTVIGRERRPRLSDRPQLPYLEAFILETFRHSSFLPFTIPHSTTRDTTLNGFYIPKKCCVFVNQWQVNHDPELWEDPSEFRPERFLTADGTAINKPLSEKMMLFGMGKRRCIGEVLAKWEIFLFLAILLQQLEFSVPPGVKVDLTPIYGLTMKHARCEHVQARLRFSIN
Sequence of Nuclear receptor subfamily 1 group I member 2 (Homo sapiens) (O75469 whole entry, looked up): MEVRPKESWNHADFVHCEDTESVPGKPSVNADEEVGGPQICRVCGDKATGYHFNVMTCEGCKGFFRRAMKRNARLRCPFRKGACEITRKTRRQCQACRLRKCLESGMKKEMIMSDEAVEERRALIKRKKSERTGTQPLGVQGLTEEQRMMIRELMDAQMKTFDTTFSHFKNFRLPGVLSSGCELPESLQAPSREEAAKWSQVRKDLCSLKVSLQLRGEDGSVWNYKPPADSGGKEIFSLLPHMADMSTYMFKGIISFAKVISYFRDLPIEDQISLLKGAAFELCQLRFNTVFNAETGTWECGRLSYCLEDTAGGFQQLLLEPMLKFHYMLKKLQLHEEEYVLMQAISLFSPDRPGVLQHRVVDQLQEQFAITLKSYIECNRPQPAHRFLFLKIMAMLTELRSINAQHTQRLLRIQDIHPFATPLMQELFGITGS
Sequence of Cytochrome P450 2D6 (Homo sapiens) (P10635 whole entry, looked up): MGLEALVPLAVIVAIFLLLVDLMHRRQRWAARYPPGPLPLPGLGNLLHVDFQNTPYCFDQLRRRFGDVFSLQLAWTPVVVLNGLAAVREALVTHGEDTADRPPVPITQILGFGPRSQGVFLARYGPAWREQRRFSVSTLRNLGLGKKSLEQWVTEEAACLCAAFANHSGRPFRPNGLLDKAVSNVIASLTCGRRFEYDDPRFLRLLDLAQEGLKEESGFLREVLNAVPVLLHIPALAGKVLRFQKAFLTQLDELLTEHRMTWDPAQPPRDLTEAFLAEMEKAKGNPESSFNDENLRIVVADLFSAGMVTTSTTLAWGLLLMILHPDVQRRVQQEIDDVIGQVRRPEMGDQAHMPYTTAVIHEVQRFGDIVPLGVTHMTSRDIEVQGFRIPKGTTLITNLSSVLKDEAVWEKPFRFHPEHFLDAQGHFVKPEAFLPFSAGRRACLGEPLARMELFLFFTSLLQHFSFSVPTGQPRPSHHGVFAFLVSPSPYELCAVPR
Sequence of Thyrotropin-releasing hormone receptor (Homo sapiens) (P34981 whole entry, looked up): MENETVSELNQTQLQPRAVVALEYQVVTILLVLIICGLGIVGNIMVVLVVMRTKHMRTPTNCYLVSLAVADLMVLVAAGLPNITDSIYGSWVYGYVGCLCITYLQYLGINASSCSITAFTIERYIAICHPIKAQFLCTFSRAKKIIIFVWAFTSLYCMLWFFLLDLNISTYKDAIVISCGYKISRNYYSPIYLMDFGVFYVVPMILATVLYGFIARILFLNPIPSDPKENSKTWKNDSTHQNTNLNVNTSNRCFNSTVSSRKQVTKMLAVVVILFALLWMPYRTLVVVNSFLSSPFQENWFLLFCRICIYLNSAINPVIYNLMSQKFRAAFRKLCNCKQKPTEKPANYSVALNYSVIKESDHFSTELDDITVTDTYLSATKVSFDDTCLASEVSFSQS
Sequence of Cytochrome P450 2C19 (Homo sapiens) (P33261 whole entry, looked up): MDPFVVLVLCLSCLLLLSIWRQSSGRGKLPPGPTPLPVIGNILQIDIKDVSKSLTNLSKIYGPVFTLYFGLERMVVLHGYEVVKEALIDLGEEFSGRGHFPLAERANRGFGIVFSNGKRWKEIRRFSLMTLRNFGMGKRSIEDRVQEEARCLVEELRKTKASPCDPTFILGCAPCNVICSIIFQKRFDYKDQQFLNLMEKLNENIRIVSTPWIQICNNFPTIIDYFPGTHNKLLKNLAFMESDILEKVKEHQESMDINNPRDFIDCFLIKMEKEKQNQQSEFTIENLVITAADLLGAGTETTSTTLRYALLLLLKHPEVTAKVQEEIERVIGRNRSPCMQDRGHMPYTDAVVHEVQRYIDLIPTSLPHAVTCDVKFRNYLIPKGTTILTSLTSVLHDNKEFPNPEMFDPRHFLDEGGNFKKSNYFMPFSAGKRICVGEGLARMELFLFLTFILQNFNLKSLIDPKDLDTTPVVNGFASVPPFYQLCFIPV
Sequence of Cytochrome P450 3A4 (Homo sapiens) (P08684 whole entry, looked up): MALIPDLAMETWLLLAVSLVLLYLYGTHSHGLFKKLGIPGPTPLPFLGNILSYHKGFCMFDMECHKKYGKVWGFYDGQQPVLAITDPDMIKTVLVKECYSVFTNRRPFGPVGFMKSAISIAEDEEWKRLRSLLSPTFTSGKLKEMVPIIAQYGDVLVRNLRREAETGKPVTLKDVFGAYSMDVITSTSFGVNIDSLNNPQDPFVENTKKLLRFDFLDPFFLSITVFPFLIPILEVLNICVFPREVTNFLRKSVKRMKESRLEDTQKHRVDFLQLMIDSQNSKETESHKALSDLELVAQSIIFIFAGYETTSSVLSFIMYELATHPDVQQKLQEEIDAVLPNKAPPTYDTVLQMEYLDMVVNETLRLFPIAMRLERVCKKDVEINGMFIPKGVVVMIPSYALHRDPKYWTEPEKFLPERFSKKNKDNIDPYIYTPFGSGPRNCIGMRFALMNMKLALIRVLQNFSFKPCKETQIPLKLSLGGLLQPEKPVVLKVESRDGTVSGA
Sequence of Voltage-gated inwardly rectifying potassium channel KCNH2 (Homo sapiens) (Q12809 whole entry, looked up): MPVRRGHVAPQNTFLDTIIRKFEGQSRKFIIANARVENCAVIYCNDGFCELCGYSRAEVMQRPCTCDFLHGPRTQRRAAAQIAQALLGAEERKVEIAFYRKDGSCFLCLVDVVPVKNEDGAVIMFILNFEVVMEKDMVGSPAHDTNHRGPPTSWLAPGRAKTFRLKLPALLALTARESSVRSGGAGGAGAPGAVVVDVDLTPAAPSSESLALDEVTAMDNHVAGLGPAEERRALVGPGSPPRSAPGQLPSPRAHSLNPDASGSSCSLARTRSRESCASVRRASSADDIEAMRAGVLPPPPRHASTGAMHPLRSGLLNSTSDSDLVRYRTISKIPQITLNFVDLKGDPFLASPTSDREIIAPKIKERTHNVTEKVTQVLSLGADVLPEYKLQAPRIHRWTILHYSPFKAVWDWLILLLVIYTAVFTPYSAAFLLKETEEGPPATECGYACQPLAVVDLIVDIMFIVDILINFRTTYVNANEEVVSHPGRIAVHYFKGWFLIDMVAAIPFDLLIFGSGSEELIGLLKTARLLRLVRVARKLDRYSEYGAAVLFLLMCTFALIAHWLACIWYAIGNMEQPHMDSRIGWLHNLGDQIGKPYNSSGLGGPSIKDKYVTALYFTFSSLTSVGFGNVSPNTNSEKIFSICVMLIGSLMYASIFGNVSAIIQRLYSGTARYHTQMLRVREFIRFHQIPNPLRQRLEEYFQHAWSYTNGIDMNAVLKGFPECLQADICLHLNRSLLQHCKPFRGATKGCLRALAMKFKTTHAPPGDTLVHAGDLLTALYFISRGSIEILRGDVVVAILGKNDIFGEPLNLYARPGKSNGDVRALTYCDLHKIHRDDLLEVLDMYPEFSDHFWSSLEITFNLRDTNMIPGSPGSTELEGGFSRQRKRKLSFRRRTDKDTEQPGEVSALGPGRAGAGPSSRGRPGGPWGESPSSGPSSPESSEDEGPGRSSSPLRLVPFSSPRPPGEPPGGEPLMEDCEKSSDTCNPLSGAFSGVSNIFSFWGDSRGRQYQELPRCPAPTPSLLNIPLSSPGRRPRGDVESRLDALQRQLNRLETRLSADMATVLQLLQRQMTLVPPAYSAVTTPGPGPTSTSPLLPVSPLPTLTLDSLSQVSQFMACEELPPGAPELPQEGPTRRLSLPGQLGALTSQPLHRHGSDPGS
Sequence of Cytochrome P450 2C9 (Homo sapiens) (P11712 whole entry, looked up): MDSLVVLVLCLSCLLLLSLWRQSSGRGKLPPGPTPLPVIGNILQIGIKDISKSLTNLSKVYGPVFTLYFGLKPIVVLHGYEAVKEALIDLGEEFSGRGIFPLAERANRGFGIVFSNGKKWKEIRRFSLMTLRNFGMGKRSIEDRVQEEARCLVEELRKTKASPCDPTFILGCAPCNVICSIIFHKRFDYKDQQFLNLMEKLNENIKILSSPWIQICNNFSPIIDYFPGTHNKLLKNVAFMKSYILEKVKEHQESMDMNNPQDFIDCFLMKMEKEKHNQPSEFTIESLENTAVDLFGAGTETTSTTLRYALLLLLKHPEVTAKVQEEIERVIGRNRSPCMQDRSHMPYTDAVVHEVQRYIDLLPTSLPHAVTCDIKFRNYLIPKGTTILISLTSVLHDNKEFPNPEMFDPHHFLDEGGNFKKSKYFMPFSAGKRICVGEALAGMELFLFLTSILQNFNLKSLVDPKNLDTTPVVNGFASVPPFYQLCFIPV
Sequence of Nuclear receptor subfamily 1 group I member 2 (Rattus norvegicus) (Q9R1A7 whole entry, looked up): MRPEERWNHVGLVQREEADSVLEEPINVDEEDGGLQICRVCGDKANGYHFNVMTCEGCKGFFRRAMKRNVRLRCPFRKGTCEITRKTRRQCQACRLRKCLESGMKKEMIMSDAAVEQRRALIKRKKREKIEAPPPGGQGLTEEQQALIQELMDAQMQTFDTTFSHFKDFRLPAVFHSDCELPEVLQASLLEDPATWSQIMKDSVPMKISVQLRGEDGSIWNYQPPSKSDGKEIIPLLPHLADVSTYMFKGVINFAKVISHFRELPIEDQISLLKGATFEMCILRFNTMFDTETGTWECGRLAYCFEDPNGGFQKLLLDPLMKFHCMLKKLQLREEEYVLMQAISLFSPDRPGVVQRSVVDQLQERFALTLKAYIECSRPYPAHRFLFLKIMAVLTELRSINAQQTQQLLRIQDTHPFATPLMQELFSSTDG

On to `COC(=O)c1ccccc1C(=O)O`, for which the molecule was classed as inactive in [1], in test [2], in [3], in [4], in test [5] and in test [6]. In addition, the outcome in [8] and in test [9] was inactive. Besides, the Potency result in test [7], in [10], in test [11] and in test [12] was “inactive” throughout.
Consider `C=CC/C=C/C`, for which the molecule was called inactive in test [1], in [2], in [3], in test [4], in [5] and in [6]. The result in test [8] and in test [9] was inactive. Besides, the Potency result in test [7], in test [10], in [13], in [14], in [15] and in test [12] was “inactive” throughout.
`O=C(CCCCC(=O)Nc1c(I)cc(I)c(C(=O)O)c1I)Nc1c(I)cc(I)c(C(=O)O)c1I`: the molecule was classed as inactive in test [1], in [2], in test [3], in [4], in test [5] and in test [6]. For the same molecule, the call in test [8] and in test [9] was inactive. Also, the Potency entry in test [10], in test [16], in test [13], in [14], in test [11] and in test [15] was “inactive” each time. The Potency entry in test [12] was “inactive”.
Take `O=C(O)CONC(=O)c1ccccc1`: the molecule was called inactive in [1], in [2], in [3], in [4], in [5] and in test [6]. Besides, the molecule was called inactive in test [8] and in test [9]. The Potency result in [10], in [16], in test [13], in test [14], in test [11] and in test [15] was “inactive” each time. Moreover, in test [12], the Potency result is “inactive”.
`OC[C@H]1O[C@@H](O[C@@H]2[C@@H](CO)O[C@](O)(CO)[C@H]2O)[C@H](O)[C@@H](O)[C@H]1O`: the call in [1], in test [2], in [3], in test [4], in test [5] and in test [6] was inactive. For the same molecule, the molecule was called inactive in [9]. Further, the Potency result in [7], in test [10], in [18], in [19], in test [13] and in test [14] was “inactive” each time. In addition, the Potency result in test [11], in test [15] and in [12] was “inactive” each time. Moreover, in test [17], the max activation is -1.58%.
`COC(C)(OC)OC`: the molecule was called inactive in test [1], in test [2], in test [3], in test [4], in test [5] and in [6]. Further, the result in [9] was inactive. In addition, the Potency entry in test [7], in test [10], in [16], in test [13], in [14] and in test [12] was “inactive” throughout.
On to `CN(C)CC/C=C1/c2ccccc2COc2ccc(CC(=O)O)cc21`, for which the molecule was classed as inactive in test [1], in [2], in test [3], in test [4], in test [5] and in test [6]. Moreover, the result in test [8] and in test [9] was inactive. Further, the Potency entry in test [10], in test [18], in test [19], in test [16], in [13] and in [14] was “inactive” each time. Further, the Potency result in test [11], in [15] and in test [12] was “inactive” each time. Also, in test [17], the max activation was -3.17%.
For `Cc1ccc2c(c1)C(=O)c1ccccc1C2=O`, the result in test [1], in test [2], in [3], in test [4], in test [5] and in test [6] was inactive. Moreover, the outcome in [8] and in [9] was inactive. Moreover, the Potency in test [10] is 15.3 µM (active); in [16], 28.2 µM (active); in test [14], 12.6 µM (active); in [11] it was 8.91 µM (active); in test [12], 7.07 µM (active). Further, in test [15], the Potency entry is “inactive”.
As to `CC(=O)CC(=O)Nc1ccc(C)cc1C`, the call in [1], in test [2], in test [3], in test [4], in test [5] and in test [6] was inactive. Also, the call in test [9] was inactive. Further, the Potency result in [7], in test [10] and in [15] was “inactive” each time. In addition, the Potency in test [14] is 31.7 µM (active); in test [11], 15.9 µM (active).
